Measurements as given in PubChem BioAssay (NCATS).
Results filed as inconclusive are left out. Activity calls are given as the source filed them. The call rests on the fitted dose curve; in most records, active means well fitted curve in the direction sought with a large enough effect; inconclusive means small, poorly fitted or top-dose-only effect, or another doubt; inactive means no such curve, though single readings can be large; an effect the other way counts as inactive or inconclusive.

Tests used:
[1] = qHTS of pediatric cancer cell lines to identify multiple opportunities for drug repurposing: Primary screen for OHS-50 cells (AID 1347103); further: nearly all actives have a fitted effect of over 40% in size; further: potency means the concentration at half of the fitted maximal effect
Method in brief: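 Cells (500-1,000/well) rested 5 h, then received compounds for 48 h; metabolically active cells were measured by CellTiter-Glo luminescence. Final concentrations spanned up to 46 µM (MIPE, 11-point) or 0.59 nM-46 µM (NPC, 8-point) in primary screens, 11-point in follow-ups.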

[2] = qHTS of pediatric cancer cell lines to identify multiple opportunities for drug repurposing: Primary screen for control Hh wild type fibroblast cells (AID 1347106);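 further: series mostly up to about 46 µM; a drop in luminescence marks cytotoxicity and a rise apparent proliferation; nearly all actives have a fitted effect of over 55% in size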
Method in brief: (§1)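 Viability after 48 h compound treatment at 37C, 500-1,000 cells/well, read as ATP luminescence with CellTiter-Glo. Primary screens used 11-point (MIPE, 0.78 nM-46 µM) or 8-point (NPC, 0.59 nM-46 µM) final concentrations; follow-up screens used 11-point dilutions.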

[3] = qHTS of pediatric cancer cell lines to identify multiple opportunities for drug repurposing: Primary screen for Rh30 cells (AID 1347107); further: series mostly up to about 46 µM; nearly all actives have a fitted effect of over 75% in size
Method in brief: as §1

[4] = qHTS of pediatric cancer cell lines to identify multiple opportunities for drug repurposing: Primary screen for Rh41 cells (AID 1347108); further: nearly all actives have a fitted effect of over 70% in size; further: potency means the concentration at half of the fitted maximal effect
Method in brief: (§2)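 ATP-based luminescence (CellTiter-Glo) quantifies viability after a 48-hour exposure. Compounds are dosed across 8 or 11 final concentrations; DMSO and 2.3 µM bortezomib serve as controls.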

[5] = qHTS of pediatric cancer cell lines to identify multiple opportunities for drug repurposing: Confirmatory screen for NB1643 cells (AID 1347109); further: potency means the concentration at half of the fitted maximal effect; nearly all actives have a fitted effect of over 45% in size
Method in brief: as §1

[6] = qHTS of pediatric cancer cell lines to identify multiple opportunities for drug repurposing: Confirmatory screen for SK-N-MC cells (AID 1347111);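 further: potency means the concentration at half of the fitted maximal effect; cells exposed to compound for 48 h before the readout; nearly all actives have a fitted effect of over 70% in size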
Method in brief: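 SK-N-MC cells at 500-1,000 cells/well in growth media were pre-incubated 5 h, then exposed to compounds at 11-point dilutions for 48 h at 37 degrees C, 5% CO2. Viability was read as CellTiter-Glo luminescence.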

[7] = qHTS of pediatric cancer cell lines to identify multiple opportunities for drug repurposing: Confirmatory screen for BT-12 cells (AID 1347112); further: nearly all actives have a fitted effect of over 55% in size; further: potency means the concentration at half of the fitted maximal effect
Method in brief: as §1

[8] = qHTS of pediatric cancer cell lines to identify multiple opportunities for drug repurposing: Confirmatory screen for DAOY cells (AID 1347114); further: potency means the concentration at half of the fitted maximal effect; nearly all actives have a fitted effect of over 65% in size
Method in brief: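 Viability measured as metabolically active cells via CellTiter-Glo luminescence following 48 hours of compound exposure, 11-point dilutions in confirmatory testing. 500-1,000 cells/well plated 5 hours before dosing; controls were DMSO and 2.3 µM bortezomib.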

[9] = qHTS of pediatric cancer cell lines to identify multiple opportunities for drug repurposing: Confirmatory screen for BT-37 cells (AID 1347117); further: potency means the concentration at half of the fitted maximal effect; nearly all actives have a fitted effect of over 55% in size
Method in brief: as §1

[10] = qHTS of pediatric cancer cell lines to identify multiple opportunities for drug repurposing: Confirmatory screen for Rh41 cells (AID 1347123); further: potency means the concentration at half of the fitted maximal effect; nearly all actives have a fitted effect of over 60% in size
Method in brief: as §1

[11] = qHTS of pediatric cancer cell lines to identify multiple opportunities for drug repurposing: Primary screen for MG 63 (6-TG R) cells (AID 1347105); further: nearly all actives have a fitted effect of over 50% in size
Method in brief: as §2

[12] = qHTS of pediatric cancer cell lines to identify multiple opportunities for drug repurposing: Confirmatory screen for TC32 cells (AID 1347118); further: potency means the concentration at half of the fitted maximal effect; nearly all actives have a fitted effect of over 65% in size
Method in brief: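 Luminescent CellTiter-Glo read-out of metabolically active TC32 cells after 48 h compound exposure. Primary: MIPE 11-point, 0.78 nM–46 µM; NPC 8-point, 0.59 nM–46 µM. Confirmatory: 11-point dilutions.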

[13] = qHTS of pediatric cancer cell lines to identify multiple opportunities for drug repurposing: Confirmatory screen for control Hh wild type fibroblast cells (AID 1347121); further: nearly all actives have a fitted effect of over 70% in size
Method in brief: as §1

[14] = qHTS of pediatric cancer cell lines to identify multiple opportunities for drug repurposing: Confirmatory screen for U-2 OS cells (AID 1347122); further: potency means the concentration at half of the fitted maximal effect; nearly all actives have a fitted effect of over 65% in size
Method in brief: as §1

[15] = qHTS of pediatric cancer cell lines to identify multiple opportunities for drug repurposing: Primary screen for RD cells (AID 1347104); further: nearly all actives have a fitted effect of over 55% in size; further: potency means the concentration at half of the fitted maximal effect
Method in brief: as §2

[16] = qHTS of pediatric cancer cell lines to identify multiple opportunities for drug repurposing: Confirmatory screen for A673 cells (AID 1347110); further: potency means the concentration at half of the fitted maximal effect; nearly all actives have a fitted effect of over 65% in size
Method in brief: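 Cells plated at 500-1,000/well were treated five hours later with multi-point dilutions up to 46 µM final. After two days, CellTiter-Glo was added and luminescence read.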

[17] = qHTS of pediatric cancer cell lines to identify multiple opportunities for drug repurposing: Confirmatory screen for NB-EBc1 cells (AID 1347115); further: potency means the concentration at half of the fitted maximal effect; nearly all actives have a fitted effect of over 45% in size
Method in brief: as §1

[18] = qHTS of pediatric cancer cell lines to identify multiple opportunities for drug repurposing: Confirmatory screen for RD cells (AID 1347124)
Method in brief: as §1

[19] = qHTS of pediatric cancer cell lines to identify multiple opportunities for drug repurposing: Confirmatory screen for Rh18 cells (AID 1347125)
Method in brief: as §1

SMILES: C=CCON=C(C[C@H]1O[C@@H]2O[C@]3(C)CC[C@@H]4[C@H](C)CC[C@@H]([C@H]1C)[C@@]24OO3)[C@H]1O[C@@H]2O[C@]3(C)CC[C@H]4[C@H](C)CC[C@@H]([C@@H]1C)[C@@]24OO3
- Potency [1]: 306 nM (active)
- Potency [2]: inactive
- Potency [3]: inactive
- Potency [4]: 469 nM (active)
- Potency [5]: 414 nM (active)
- Potency [6]: 147 nM (active)
- Potency [7]: 261 nM (active)
- Potency [8]: 1850 nM (active)
- Potency [9]: 147 nM (active)
- Potency [10]: 52.2 nM (active)

SMILES: C=CCC1=C(C)C(OC(=O)C2C(C=C(C)C)C2(C)C)CC1=O (stereo unspecified)
- Potency [1]: 28200 nM (active)
- Potency [11]: inactive
- Potency [2]: inactive

SMILES: ClC1=C(Cl)[C@]2(Cl)[C@@H]3[C@@H]4C[C@@H]([C@H]5O[C@@H]45)[C@@H]3[C@@]1(Cl)C2(Cl)Cl
- Potency [1]: 28200 nM (active)
- Potency [2]: inactive
- Potency [3]: inactive

SMILES: CN1CCN(c2ccc([N+](=O)[O-])c3no[n+]([O-])c23)CC1
- Potency [1]: 34300 nM (active)
- Potency [2]: inactive
- Potency [3]: inactive

SMILES: C[C@]12CC[C@H]3[C@@H](CCC4=CC(=O)CC[C@@]43C)[C@H]1CC[C@H]2OC(=O)CCC1CCCC1
- Potency [1]: inactive
- Potency [11]: inactive
- Potency [2]: inactive
- Potency [3]: inactive
- Potency [4]: inactive

SMILES: NC1=NC(=O)N2CC12 (stereo unspecified)
- Potency [1]: inactive
- Potency [11]: inactive
- Potency [2]: inactive
- Potency [3]: inactive
- Potency [4]: inactive

SMILES: COc1ccc2c(c1)CN(C)CC2c1ccc(Cl)c(Cl)c1 (stereo unspecified)
- Potency [1]: 21700 nM (active)
- Potency [11]: inactive
- Potency [2]: inactive
- Potency [3]: inactive
- Potency [4]: inactive
- Potency [6]: 6570 nM (active)
- Potency [7]: inactive
- Potency [9]: 23300 nM (active)
- Potency [12]: 6570 nM (active)
- Potency [13]: inactive
- Potency [14]: 20800 nM (active)
- Potency [10]: 18500 nM (active)

SMILES: O=c1[nH]c2ccccc2n1C1CCN(Cc2ccc(-c3[nH]c4cc5ncnc5cc4nc3-c3ccccc3)cc2)CC1
- Potency [1]: 1720 nM (active)
- Potency [2]: inactive

SMILES: C=C1C[C@H]2[C@H]3CCC(=O)[C@@]3(C)CC[C@@H]2[C@@]2(C)C=CC(=O)C=C12
- Potency [15]: inactive
- Potency [11]: inactive
- Potency [2]: inactive
- Potency [3]: inactive

SMILES: CC(C)(O)C(=O)Nc1ccc([N+](=O)[O-])c(C(F)(F)F)c1
- Potency [15]: 29600 nM (active)

SMILES: O=C(N[C@@H](COc1ccc2[nH]c(=O)[nH]c2c1)c1ccccc1)c1cccn(Cc2ccc(F)c(F)c2)c1=O
- Potency [1]: 30600 nM (active)
- Potency [2]: inactive
- Potency [3]: inactive

SMILES: CC(=O)O[C@@]12CO[C@H]1C[C@H](O)[C@@]1(C)C(=O)[C@H](O)C3=C(C)[C@@H](O)C[C@@](O)([C@@H](OC(=O)c4ccccc4)[C@@H]21)C3(C)C
- Potency [1]: 1720 nM (active)
- Potency [2]: inactive
- Potency [3]: inactive

SMILES: C[C@H]1CCCC=CC2C[C@H](O)C[C@@H]2[C@H](O)C=CC(=O)O1 (stereo partly specified)
- Potency [1]: 1 nM (active)
- Potency [15]: 1 nM (active)
- Potency [3]: inactive
- Potency [5]: 131 nM (active)
- Potency [16]: 414 nM (active)
- Potency [6]: 104 nM (active)
- Potency [7]: 165 nM (active)
- Potency [17]: 117 nM (active)
- Potency [9]: 92.8 nM (active)
- Potency [12]: 117 nM (active)
- Potency [14]: 208 nM (active)
- Potency [10]: 827 nM (active)
- Potency [18]: 329 nM (active)
- Potency [19]: 104 nM (active)

SMILES: O=S(=O)(CC1CS1)c1ccc(Oc2ccccc2)cc1 (stereo unspecified)
- Potency [1]: 30600 nM (active)
- Potency [2]: inactive
- Potency [4]: 18700 nM (active)
